BAZ2B inh: blocks human BAZ2B; Q9UIF8; AlphaScreen BAZ2B-H3K14Ac peptide displacement; Potency, µM (top dose mostly 114 µM), without a hit: top-dose activity change, negative = inhibition, hits mostly inhibitors; 360,000 compounds, 4.4% hits; AID 504333; note: % is set by controls: 0 for no effect and ±100 for the full control effect; nearly all actives have a fitted effect of over 60% in size
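AlphaScreen displacement of biotin-H3(5-23)K14Ac peptide (50 nM final) from BAZ2B (50 nM final) in PBS pH 7.4, 0.01% Tween-20; complex preformed 30 min RT, then compounds (top 110 uM) 30 min RT, beads 20 min dark.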
GLS inh: blocks human kidney-isoform glutaminase activity | O94925 | GLS enzymatic activity, qHTS titration | Potency, µM (top dose mostly 45.5 µM), without a hit: at the top dose activity change, negative = inhibition, hits mostly inhibitors | 410,000 compounds, 0.21% hits | AID 624170; note: % is set by controls: 0 for no effect and ±100 for the full control effect
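Read-out is an Amplex red fluorescence increase coupled through glutamate oxidase and HRP, measured before and after 30 min room-temperature incubation. hKGA is in 45 mM KH2PO4 (pH 8.2) with 0.02% Tween-20; glutamine added as 1mM solution.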
G9a block: G9a (human) methyltransferase inhibition | Q96KQ7 | G9a H3K9 monomethylation, AlphaScreen, 2 h | Potency, µM (top dose mostly 102 µM), inactives show top-dose activity, negative = inhibition, hits mostly inhibitors | 350,000 compounds, 8.8% hits | AID 504332; note: % is set by controls: 0 for no effect and ±100 for the full control effect; nearly all actives have a fitted effect of over 75% in size
Target sequence (Q96KQ7 913-1193 limits assumed): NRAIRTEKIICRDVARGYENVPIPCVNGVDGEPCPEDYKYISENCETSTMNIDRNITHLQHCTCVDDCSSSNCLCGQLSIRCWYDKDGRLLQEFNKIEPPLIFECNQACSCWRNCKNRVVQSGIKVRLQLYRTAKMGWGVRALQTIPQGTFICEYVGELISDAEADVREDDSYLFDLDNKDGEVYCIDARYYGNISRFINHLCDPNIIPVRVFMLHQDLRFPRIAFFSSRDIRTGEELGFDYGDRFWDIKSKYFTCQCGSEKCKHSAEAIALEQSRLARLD
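Methyltransferase reactions run at room temperature for 2 h (20 nM enzyme, 500 nM biotin-H3K9 peptide, 20 uM SAM) after a 15 min compound preincubation; product detected by AlphaScreen beads and anti-H3K9me1 antibody.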
HP1b binding inh: blocks HP1-beta chromodomain binding to methylated histone tails. 390,000 compounds, 0.56% hits. AID 540317. P83916. Potency, µM (doses to about 114 µM), for inactives: at the highest dose activity change, negative = inhibition, actives largely listed as inhibitors. AlphaScreen HP1-beta / biotin-H3K9me3 peptide binding; note: nearly all actives have a fitted effect of over 70% in size
Target sequence (P83916 whole entry, looked up): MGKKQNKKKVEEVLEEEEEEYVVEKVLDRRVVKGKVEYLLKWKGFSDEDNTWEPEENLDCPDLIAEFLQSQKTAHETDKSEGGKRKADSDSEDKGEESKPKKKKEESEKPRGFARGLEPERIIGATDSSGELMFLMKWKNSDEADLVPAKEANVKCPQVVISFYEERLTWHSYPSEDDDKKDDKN
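HP1-beta protein (50 nM final) preincubated 30 min at room temperature with biotinylated H3(1-18)K9me3 peptide (50 nM) in PBS pH 7.4, 0.01% Tween-20, then compound added for 30 min. AlphaScreen streptavidin donor/nickel chelate acceptor beads (10 ug/mL final), 30 min dark, luminescence read.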
JMJD2A Tudor inh: blocks the human JMJD2A Tudor domain; AlphaScreen JMJD2A-Tudor / H3K4me3 peptide binding; 390,000 compounds, 4.4% hits; Potency, µM (doses to about 114 µM), without a hit: at the top dose activity change, negative = inhibition, actives largely listed as inhibitors; O75164; AID 504339; note: % is set by controls: 0 for no effect and ±100 for the full control effect; nearly all actives have a fitted effect of over 50% in size
* hit, by the source's call; ? = inconclusive; . = not tested or not shown; [ ] = another dose, or the depositor's remark. Shown are actives, neighbours in structure and some others; about 10% of the full set was active somewhere. Calls come from the whole dose curve; as a rule, active = well fitted curve in the direction sought with a large enough effect; inconclusive = small, poorly fitted or top-dose-only effect, or another doubt; inactive = no such curve, though single readings can be large; an effect the other way counts as inactive or inconclusive. Potency is the fitted concentration of half-maximal effect.

SMILES	BAZ2B inh	GLS inh	G9a block	HP1b binding inh	JMJD2A Tudor inh
Cc1ccc(-c2nc(NCc3ccco3)c3ccccc3n2)cc1	-29.8%	-4.4%	?	-6.3%	-32.4%
O=C(CCN1CCCC1)Nc1ccc(Br)cc1	12.2%	13.7%	20µM*	43.7%	-18.0%
CC(C)C(=O)NC(=S)/C=C1/N(C)c2ccccc2C1(C)C	31.6µM*	-36.1%	39.8µM*	50.1µM*	39.8µM*
Cc1ccc(N2CC(C(=O)Nc3nnc(SCC(=O)N4CCOCC4)s3)CC2=O)cc1 (stereo unspecified)	-1.2%	3.8%	44.7µM*	35.2%	-8.1%
CSc1ccc(CCNC(=O)c2c(C)nn(-c3ccc(F)cc3)c2-n2cccc2)cc1	-16.0%	-5.7%	?	59.6%	-7.6%
CCCNC(=O)CCC(=O)N1Cc2cccc(OC)c2Oc2ncccc21	9.0%[57.1 µM]	2.5%	2.7%[59 µM]	32.2%	6.1%
CN1CCCCc2c1nc1c(c2N)CCCC1	?	-0.6%	?	?	1.78µM*
O=C(c1ccc(Cl)cc1)[C@@H]1[C@@H]2C(=O)N(c3cccc4ccccc34)C(=O)[C@@H]2C2c3ccccc3C=NN21 (stereo partly specified)	-5.8%	9.3%	20µM*	0.4%	?
COCCN(C(=O)CSc1nnc(-c2cccs2)n1N)c1c(N)n(Cc2ccccc2)c(=O)[nH]c1=O	-3.5%	1.0%	56.2µM*	49.8%	-5.5%
COc1ccc(C)cc1NC(=O)C1COc2ccccc2C1 (stereo unspecified)	4.8%	-10.2%	-5.4%[59 µM]	24.8%[57 µM]	8.91µM*
OCCNCc1c(OCc2ccc(Cl)cc2)ccc2ccccc12	6.5%	-1.4%	-42.6%	34.9%	-12.1%
O=C(Nc1nc2ccc(S(=O)(=O)N3CCCC3)cc2s1)c1ccccn1	?	0.2%	12.6µM*	11.0%	?
CCCCOc1cccc(C(=O)N(Cc2sccc2C)C2CCS(=O)(=O)C2)c1 (stereo unspecified)	-1.7%	-8.5%	-30.0%[59 µM]	37.3%	-12.2%
O=C(N/N=C/c1ccccn1)c1cc(C2CC2)[nH]n1	11.2µM*	-0.2%	?	47.5%	56.2µM*
C=C(C)c1nc(Oc2ccccc2)nc(Oc2ccccc2)n1	.	5.0%	.	95.7%	16.0%
Cc1ccc(S(=O)(=O)N2CCN(c3nc(-c4ccco4)nc4ccccc34)CC2)cc1	.	.	.	.	-23.1%
CC(C)(C)C(=O)Nc1ccccc1C(=O)NCCCn1ccnc1	17.8µM*	0.5%	-3.2%	23.6%	50.1µM*
CN(C)CCNc1ccc(CO)c2sc3ccc(O)cc3c(=O)c12	.	35.4%	.	70.8µM*	50.1µM*
COc1cc2c(cc1OC)C(C(=O)O)C(c1cc(Br)c(O)c(OC)c1)N(C)C2=O (stereo unspecified)	-8.4%	16.1%	35.5µM*	51.2%	18.8%
Cc1nnc(NC(=O)CC(C)c2ccccc2)s1 (stereo unspecified)	8.5%	2.5%	.	31.9%	8.2%
CNC(=O)c1ccc2nc(-c3ccco3)c(-c3ccco3)nc2c1	.	.	.	17.8µM*	17.8µM*
CCCCN1C[C@H](C)[C@@H](CC(=O)NC)C1=O	.	-0.3%	.	.	.
Cc1ccc(-c2cc(C(=O)NCCCn3ccnc3)c3cc(Br)ccc3n2)o1	-1.6%	1.3%	?	-16.6%	79.4µM*
CN(Cc1ccco1)c1ncnc2ccc(-c3ccc4c(c3)OCO4)cc12	-10.5%	-0.5%	-4.3%[12.7 µM]	1.4%	?
Cc1cc(C)nc(NS(=O)(=O)c2ccc(NC(=O)c3nc(SC(C)C)ncc3Cl)cc2)n1	-15.4%	12.0%	0.1%[59 µM]	12.5%	-30.8%
SMILES	BAZ2B inh	GLS inh	G9a block	HP1b binding inh	JMJD2A Tudor inh
Cc1cc(C)nc(SCC(=O)c2ccc(O)c(O)c2)n1	?	6.5%	1.78µM*	20.3%	12.6µM*
CN1CCN(CCC(=O)Nc2ccc(C3CCCC3)cc2)CC1	?	-0.4%	31.6µM*	36.5%	-10.3%
Clc1ccc(OCc2nn3c(-c4ccco4)nnc3s2)c(Cl)c1	56.2µM*	-9.4%	-38.7%[2.33 µM]	13.3%	?
COc1ccc(C2=C(C#N)C(=O)OC2)cc1	?	-4.1%	31.6µM*	46.7%	-20.7%
CC1=CN2C(=N)/C(=C/c3ccc(Sc4ccc(Cl)cc4)o3)C(=O)N=C2S1	-3.9%	1.8%	26.9%[59 µM]	7.3%	-5.8%
O=[N+]([O-])c1ccccc1/C=N/Nc1nc(N2CCCC2)nc(N2CCCC2)n1	-38.1%	-4.4%	-26.2%	6.6%	-33.3%
CC1=CC(c2ccc(Cl)cc2)n2nc(NC(=O)c3ccccc3)nc2N1 (stereo unspecified)	56.2µM*	-17.7%	14.1µM*	54.1%	-30.1%
C[C@@H]1CN([C@@H](C)CO)C(=O)c2cc(Br)cnc2O[C@H]1CN(C)C(=O)Cc1cccnc1	.	1.0%	.	.	.
Cc1ccc(C(=O)Nc2ccc(O)cc2C(=O)O)cc1	-9.9%	26.1%	-9.7%[59 µM]	23.4%	?
CCOc1ccc(NC(=O)C(c2ccccn2)N(C(=O)CCl)c2ccc(OCC)cc2)cc1 (stereo unspecified)	?	18.2%	3.55µM*	-28.4%	?
Cc1ccccc1CN1CCN(c2nc3ccccc3s2)CC1	15.6%	-1.3%	58.0%	83.9%	34.5%
Cc1ccc(NC2=NCCC2)cc1Cl	38.9%	-3.2%	-3.3%[59 µM]	16.8%	-5.8%
O=C(O)c1ccc(Cl)c(S(=O)(=O)Nc2ccc3cn[nH]c3c2)c1	?	24.8%	44.7µM*	0.3%	-16.5%
Brc1ccc(Nc2c3c(nc4nncn24)CCC3)cc1	5.5%	-2.6%	-6.8%[59 µM]	40.8%	-12.9%
COC(=O)[C@]12CCCCC=C1N(Cc1ccc(Cl)cc1Cl)C(=O)[C@H](CC(=O)NCCc1ccccc1OC)C2	.	-0.5%	.	.	.
COc1ccc(NC(=O)COC(=O)Cn2cnc3ccccc32)cc1	.	-3.3%	.	28.0%	-3.5%
NC(=O)NC(=O)CSc1nnc(-c2ccc(Cl)cc2)n1CC1CCCO1 (stereo unspecified)	1.2%	2.8%	-5.3%	35.6%	-9.4%
O=C1CC(N2CCOCC2)C(=O)N1c1cccc(Cl)c1 (stereo unspecified)	8.9%	-0.4%	44.7µM*	56.4%	-6.6%
O=C(O)c1ccc(-c2ccc(/C=c3/sc4nc5ccccc5n4c3=O)o2)cc1Cl	39.8µM*	10µM*	5.01µM*	17.8µM*	20µM*
COC(=O)c1ccc2nc(C)cc(Nc3cccc(Cl)c3C)c2c1	1.7%	-2.0%	?	44.3%	-9.7%
CCOC(=O)C1CCN(CC(C)(C)NS(=O)(=O)c2ccc(Cl)cc2)CC1	50.1µM*	-2.3%	11.2µM*	79.4µM*	3.16µM*
CC(C)(C)c1cc[n+](-c2[nH]c(=O)sc2/C=N/NC([S-])=Nc2ccccc2)cc1	-31.2%	1.6%	14.1µM*	-15.1%	-30.1%

Screening data as filed in PubChem BioAssay.
